Experimental data published in PubChem BioAssay (NCI).
Several values for one entry are separate records, joined by “and”; a condition that tells them apart may be missing. Equal entries are not always repeated. This is part of a sample that, as a whole, favours compounds with a hit. Of some 83,000 tested, about 20% had one in any assay.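 Cells were grown in 96-well plates and exposed to the test compound at a single concentration for 48 hours; results are reported as percent growth, with values below 10 considered active.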 Values without a mark were called inactive. Activity calls are given as the source filed them.

Legend:
Test in all cases: NCI-60 one-dose screen, 48 h (100 = growth as untreated, 0 = no growth, -100 = all killed)
Details in all cases: 10 µM
NCI-H23 lung = test system: NCI-H23 lung
NCI-H226 lung = test system: NCI-H226 lung
NCI-H322M lung = test system: NCI-H322M lung
HOP-62 NSCLC = test system: HOP-62 NSCLC
NCI-H460 lung = test system: NCI-H460 lung
NCI-H522 lung = test system: NCI-H522 lung
A549/ATCC NSCLC = test system: A549/ATCC NSCLC
786-0 renal = test system: 786-0 renal
COLO 205 colon = test system: COLO 205 colon
DU-145 prostate = test system: DU-145 prostate
K-562 leukemia = test system: K-562 leukemia
MALME-3M melanoma = test system: MALME-3M melanoma
MDA-MB-231 breast = test system: MDA-MB-231 breast
RXF 393 renal = test system: RXF 393 renal
SF-268 CNS = test system: SF-268 CNS
SF-295 CNS = test system: SF-295 CNS
SF-539 CNS = test system: SF-539 CNS
UACC-257 melanoma = test system: UACC-257 melanoma
M14 melanoma = test system: M14 melanoma
HOP-92 NSCLC = test system: HOP-92 NSCLC

Structure (SMILES)	growth (NCI-H23 lung)	growth (NCI-H226 lung)	growth (NCI-H322M lung)	growth (HOP-62 NSCLC)	growth (NCI-H460 lung)	growth (NCI-H522 lung)	growth (A549/ATCC NSCLC)	growth (786-0 renal)	growth (COLO 205 colon)	growth (DU-145 prostate)	growth (K-562 leukemia)	growth (MALME-3M melanoma)	growth (MDA-MB-231 breast)	growth (RXF 393 renal)	growth (SF-268 CNS)	growth (SF-295 CNS)	growth (SF-539 CNS)	growth (UACC-257 melanoma)	growth (M14 melanoma)	growth (HOP-92 NSCLC)
NC(Cc1ccccc1)c1ccccc1 (centres undefined)	97.7% and 105%	91.9% and 97.7%	102% and 103%	105%	107% and 111%	94.5%	111%	97.4% and 98.4%	103% and 105%	117% and 120%	108% and 94.4%	106% and 109%	102% and 95%	105% and 109%	106% and 103%	102% and 104%	103% and 97.2%	106% and 95.4%	95.1% and 94%	
CC12OOC(c3ccccc31)c1c2ccc2ccccc12 (centres undefined)		86.7%	76.8%	73.3%	-63.2% (active)	-91.2% (active)	65.4%	66.1%	-65.4% (active)	-95.3% (active)	-82.8% (active)	-88.4% (active)	49.7%	67.3%	43.1%	82.5%	83%	-17% (active)	-7.71% (active)	-61.9% (active)
CC(C)C1(NC(=O)C2CC3c4cccc5[nH]cc(c45)CC3N(C)C2)OC2(O)C3CCCN3C(=O)C(Cc3ccccc3)N2C1=O (centres undefined)	99.4%	103%	118%	110%	109%	82.1%	107%	96.3%		104%	69.8%	98.8%	86.9%	96.6%	93.1%	106%	98.8%	93.7%	103%	
C/C1=C\[C@H](C)C[C@H](C)OC(=O)C[C@H](c2ccc(O)cc2)NC(=O)[C@@H](Cc2c(Br)[nH]c3ccccc23)N(C)C(=O)[C@H](C)NC(=O)[C@@H](C)C1	-4.18% (active)	-6.93% (active)	8.82% (active)	-40.4% (active)	-13% (active)	-62.5% (active)	3.5% (active)	-55.9% (active)	9.93% (active)	-15.6% (active)	0.288% (active)	-65% (active)	-33.2% (active)	-49.2% (active)	-30.3% (active)	-61.2% (active)	-36.8% (active)	0.643% (active)	-71.2% (active)	
O=C(CBr)Nc1ccccc1		98.4%	97.9%	109%	107%	-84% (active)	98.5%	102%	116%	102%	39.4%	54.7%	95.3%	107%	90.1%	103%	106%	99.5%	84.4%	101%
COc1cc2c(c(OC)c1OC)-c1ccc(O)c(=O)cc1[C@@H](NC(C)=O)CC2	65.1%	68.9%	57.5%	28.9%	24.6%		31.9%	68.9%		61.5%	46.8%	79.8%	72.2%	59.7%	47.5%		51.5%	75.7%	52.7%	
CC(=O)Nc1c2sscc-2n(C)c1=O	-95.3% (active)	-100% (active)	-100% (active)	-100% (active)	-77.4% (active)	-90.8% (active)	-65% (active)	-100% (active)	-87.1% (active)	-100% (active)	-72.9% (active)	-89.7% (active)	-92.4% (active)	-92.5% (active)	-80.4% (active)	-96.5% (active)	-94.9% (active)	-44.5% (active)	-96.7% (active)	
